# Reference: PubChem BioAssay (NCI)
# Compounds without any hit were thinned out: in the full panel of roughly 83,000, 20% have a hit.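 The endpoint reported here, percent growth, reads 100 for growth as untreated, 0 for no net growth and -100 for all cells dead.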 Calls of active or inactive are those of the source. The calls were made as follows: active = growth percent below 10; inactive = the rest.
# System: HL-60(TB) leukemia
# Assay: NCI-60 one-dose screen, 48 h (100 = growth as untreated, 0 = no growth, -100 = all killed)
# Details: 10 µM unless noted
row,Compound,growth
1,O=C(c1ccccc1)c1ccc(O)c2ncccc12,19.8% (inactive)
2,NC1=C(Cl)C(=O)c2ccc(S(N)(=O)=O)cc2C1=O,3.12% (active)
3,CCn1c(Sc2nnc(Nc3ccccc3)s2)nc2c1c(=O)n(C)c(=O)n2C,113% (inactive)
4,CCCCNC1=C(OCC)C(=O)c2ccccc2C1=O,101% (inactive)
5,C=C1C(=O)O[C@H]2[C@H]1CC/C(COC(=O)NCC(=O)Nc1ccc(OC)c(C(N)=O)c1O)=C\CC[C@@]1(C)O[C@@H]21,-7.13% (active)
6,CC(C)CCSc1nc(Nc2ccccc2)c(C#N)c(-c2ccc(F)cc2)n1,59.6% (inactive)
7,CCCCCC/C=C\CCCCCCCCCc1cc(O)cc(OC)c1O,-44.7% (active)
8,CCC1=C(c2ccc(OC)cc2)C(C)Oc2cc(OC(C)=O)ccc21 (stereo not given),56.7% (inactive)
9,Cc1ccc(-c2nc(/C=N/Nc3cc(C)nc4ccc(Br)cc34)c(C)o2)cc1,-37.4% (active)
10,Cc1c(O)c(=O)n(-c2ccccc2)n1C,119% (inactive)
11,COC1=CC(=O)C(OC)=C(OC)C1=O,61.4% (inactive)
12,O=c1n(CC2CO2)c(=O)n(CC2CO2)n1CC1CO1 (stereo not given),7.91% (active)
13,COc1ccc(/C=C/C(C)=N/OCC(=O)O)cc1,89.1% (inactive)
14,COc1ccc(/C=C/C(=O)c2cc3c(N)c(C(=O)Nc4ccccc4)sc3nc2C)cc1,2.92% (active)
15,COc1cc(C(=O)/C=C/c2c(C)n([O-])c3ccc(C)cc3[n+]2=O)cc(OC)c1OC,-42.6% (active)
16,Cc1nc(Nc2cccnc2)sc1C(=O)/C=C/c1ccc(F)cc1,12.6% (inactive)
17,CN(C)c1ccc(/C=C2\C=C(c3nc4ccccc4s3)OC2=O)cc1,94.8% (inactive)
18,CCN(CC)c1ccc(CNc2cc(C)nc3ccc(OC)cc23)cc1,-56.3% (active)
19,CCOCCOCCOCCOCCOCCOCCOCCOCCOCCO (tested in a mixture with another compound),-54.9% (active)
20,O=C(O)CSCC(=O)Nc1cc(C(F)(F)F)ccc1Cl,102% (inactive)

row,Compound,growth
1,CCOC(=O)CN(c1sc(C)c(C)c1C(=O)OCC)S(=O)(=O)c1ccc(C)cc1,94.2% (inactive)
2,CN(CC(=O)N(Cc1ccc(C2CCCCC2)cc1)c1ccc(C(=O)NO)cc1)S(=O)(=O)c1c(F)c(F)c(F)c(F)c1F,43.6% (inactive)
3,Cc1cc(C2=NNC(=O)Cc3cc4c(cc32)OCCO4)cc(C)c1N,21.6% (inactive)
4,O=C1CC(c2ccsc2)c2snc(-c3ccc(Cl)cc3)c2N1 (stereo not given),12.9% (inactive)
5,NS(=O)(=O)c1ccc(CCN2C(=O)/C(=C\c3ccc(Cl)cc3)C=C2c2ccc3ccccc3c2)cc1,99.5% (inactive)
6,CCOCCC(=O)O,106% (inactive)
7,CN(C)CCOC(=O)Nc1nc2ccc(Sc3ccccc3)cc2[nH]1,-6.29% (active)
8,C=CCOc1ccc(/C(O)=C2\C(=O)C(=O)N(c3nccs3)C2c2ccccc2F)cc1 (stereo not given),81.1% (inactive)
9,CC(C)OC(=O)[C@H](C)N[P@@](=O)(OC[C@@]1(C)O[C@@H](n2cc(F)c(N)nc2=O)C[C@@H]1O[P@](=O)(N[C@@H](C)C(=O)OC(C)C)Oc1ccccc1)Oc1ccccc1,95.5% (inactive)
10,O=c1n(CC2CO2)c(=O)n(CC2CO2)c(=O)n1CC1CO1 (stereo not given),20.4% (inactive)
11,COc1ccc(-c2c[nH]c(C(=O)O)c2-c2cc(OC)c3c(c2OC)OCO3)cc1,105% (inactive)
12,CCN(CC)CCSc1c2ccc(Cl)cc2nc2ccc(OC)cc12,68.8% (inactive)
13,COc1ccc2nc(-n3nc(C)cc3C)c(-n3nc(C)cc3C)nc2c1,104% (inactive)
14,Clc1cc(Cl)cc(N2N=C(c3cccc(Nc4ccncc4)c3)CC2c2ccccc2)c1 (stereo not given),4.62% (active)
15,COc1ccc(/C(C#N)=C/c2cc(OC)c(OC)c(OC)c2)cc1,14.8% (inactive)
16,Cc1cccc(-c2nnc(SCC(=O)Nc3ncc(Cc4ccccc4)s3)n2N2C(=O)CSC2=S)c1,97.8% (inactive)
17,CCCCNP1(NCCCC)=NP(NCCCC)(NCCCC)=NP(NCCCC)(NCCCC)=NP(NCCCC)(NCCCC)=N1,-59.3% (active)
18,Cc1cc2c(cc1[N+](=O)[O-])NC(CNC(C)C)CC2 (stereo not given),90.9% (inactive)
19,CCN(CC)CCNC(=O)c1c(C)[nH]c(/C=C2\C(=O)Nc3ccc(F)cc32)c1C,-23% (active)
20,COc1cc(/C=C/C(=O)c2c(C)oc3nc[nH]c(=O)c23)cc(OC)c1OC,65.9% (inactive)
